Common to all, as to settings: mRNA level, 48 h; actives raise or lower the signal
Read-out in experiment [1]: MicroRNA 122 (MIR122), gene 406906
The experiment can be described thus: LTEA_HepaRG_MIR122: Life Technologies and Expression Analysis (LTEA) Assay for MicroRNA 122 (MIR122) using HepaRG (AID 2283516). Also: the transcript read is the microRNA miR-122. Put shortly: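 Differentiated human HepaRG cells in serum-free induction medium exposed 48 h to 8 half-log concentrations from 100 uM in 0.5% DMSO, duplicate. MIR122 quantified by Fluidigm TaqMan qRT-PCR, normalised to ACTB, GAPDH, POLR2A; fold change fitted bidirectionally versus DMSO.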

Read-out in experiment [2]: matrix metalloproteinase-10 (MMP10), MMP10 (gene 4319)
The experiment is described as follows: LTEA_HepaRG_MMP10: Life Technologies and Expression Analysis (LTEA) Assay for matrix metalloproteinase-10 (MMP10) using HepaRG (AID 2283517). The essentials: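 Differentiated HepaRG cells in serum-free induction medium exposed 48 h in duplicate to 8-point half-log series up to 100 uM in 0.5% DMSO. mRNA quantified by qRT-PCR, normalised to ACTB, GAPDH, POLR2A; bidirectional fit versus DMSO.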

Read-out in a further experiment: MYC, MYC (gene 4609)
The experiment is described as follows: LTEA_HepaRG_MYC: Life Technologies and Expression Analysis (LTEA) Assay for MYC using HepaRG (AID 2283518). The essentials:
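Differentiated human HepaRG cells, plated 48 h then switched to serum-free induction medium, were exposed in duplicate for 48 h to 8-point half-log series up to 100 uM in 0.5% DMSO. MYC mRNA measured by qRT-PCR, normalized to ACTB/GAPDH/POLR2A.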

Read-out in experiment [3]: matrix metalloproteinase-3 (MMP3), MMP3 (gene 4314)
The experiment is described as follows: LTEA_HepaRG_MMP3: Life Technologies and Expression Analysis (LTEA) Assay for matrix metalloproteinase-3 (MMP3) using HepaRG (AID 2283519). The essentials: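 HepaRG cells (~100,000/well) in serum-free induction medium were dosed in duplicate for 48 h with an 8-point half-log series from 100 uM, 0.5% DMSO. MMP3 mRNA was quantified by Fluidigm TaqMan qRT-PCR, normalized to three housekeeping genes.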

Read-out in experiment [4]: Paternally Expressed 10 (PEG10), PEG10 (gene 23089)
The experiment can be described thus: LTEA_HepaRG_PEG10: Life Technologies and Expression Analysis (LTEA) Assay for Paternally Expressed 10 (PEG10) using HepaRG (AID 2283520). The essentials:
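Differentiated HepaRG cells exposed 48 h in serum-free induction medium to eight half-log concentrations topping at 100 uM, 0.5% DMSO, in duplicate. PEG10 mRNA quantified by TaqMan qRT-PCR, normalized to ACTB, GAPDH and POLR2A; bidirectional fit versus DMSO.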

Read-out in experiment [5]: Protein phosphatase 2A (PPP2R4), PTPA (gene 5524)
The experiment is described as follows: LTEA_HepaRG_PPP2R4: Life Technologies and Expression Analysis (LTEA) Assay for Protein phosphatase 2A (PPP2R4) using HepaRG (AID 2283522). The essentials: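 Differentiated human HepaRG cells in serum-free induction medium were exposed 48 h to 8 concentrations (top 100 µM, half-log steps, duplicate) in 0.5% DMSO. PPP2R4 mRNA was measured by TaqMan qRT-PCR, normalised to ACTB, GAPDH and POLR2A, and fitted bidirectionally versus DMSO.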

Read-out in experiment [6]: Phosphatase and tensin (PTEN), PTEN (gene 5728)
The experiment is described as follows: LTEA_HepaRG_PTEN: Life Technologies and Expression Analysis (LTEA) Assay for Phosphatase and tensin (PTEN) using HepaRG (AID 2283523). The essentials:
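HepaRG cells, 48 h after plating, exposed in duplicate for 48 h in serum-free induction medium to 8 half-log concentrations up to 100 uM (0.5% DMSO). PTEN mRNA by qRT-PCR, normalized to ACTB, GAPDH, POLR2A; bidirectional fit versus DMSO.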

Read-out in experiment [7]: solute carrier (SLC22A1), SLC22A1 (gene 6580)
The experiment can be described thus: LTEA_HepaRG_SLC22A1: Life Technologies and Expression Analysis (LTEA) Assay for solute carrier (SLC22A1) using HepaRG (AID 2283524). The essentials:
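Differentiated human HepaRG cells in serum-free induction medium, exposed 48 h in duplicate to 8-point half-log series from 100 µM top in 0.5% DMSO. SLC22A1 mRNA by TaqMan qRT-PCR normalized to ACTB, GAPDH, POLR2A; bidirectional fit versus DMSO.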

Read-out in experiment [8]: Pyruvate Dehydrogenase Kinase 4 (PDK4), PDK4 (gene 5166)
The experiment is described as follows: LTEA_HepaRG_PDK4: Life Technologies and Expression Analysis (LTEA) Assay for Pyruvate Dehydrogenase Kinase 4 (PDK4) using HepaRG (AID 2283525). The essentials: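 HepaRG cells plated 48 h, then switched to serum-free induction medium and exposed in duplicate for 48 h to 8 half-log concentrations from 100 uM in 0.5% DMSO. PDK4 mRNA measured by qRT-PCR, normalized to ACTB, GAPDH and POLR2A; bidirectional fit versus DMSO.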

Read-out in experiment [9]: NAD(P)H dehydrogenase [quinone] 1 (NQO1), NQO1 (gene 1728)
The experiment can be described thus: LTEA_HepaRG_NQO1: Life Technologies and Expression Analysis (LTEA) Assay for NAD(P)H dehydrogenase [quinone] 1 (NQO1) using HepaRG (AID 2283526). Put shortly: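 Differentiated human HepaRG cells in serum-free induction medium, dosed in duplicate for 48 h at 8 half-log concentrations up to 100 uM in 0.5% DMSO. NQO1 mRNA by qRT-PCR normalized to ACTB, GAPDH, POLR2A; bidirectional fit versus DMSO baseline.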

Read-out in experiment [10]: Nuclear factor erythroid 2-related factor 2 (Homo sapiens) (UniProt Q16236)
The experiment can be described thus: LTEA_HepaRG_NFE2L2: Life Technologies and Expression Analysis (LTEA) Assay for Nuclear factor erythroid 2-related factor 2 (NFE2L2) Transcription Factor using HepaRG (AID 2283527).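 Also: TaqMan qRT-PCR transcript level normalised to ACTB GAPDH and POLR2A housekeeping genes.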 The essentials: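 Differentiated human HepaRG cells, serum-free induction medium, exposed 48 h in duplicate to eight half-log concentrations up to 100 uM in 0.5% DMSO. NFE2L2 mRNA by Fluidigm TaqMan qRT-PCR, normalised to ACTB, GAPDH, POLR2A; bidirectional change versus DMSO.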

Read-out in experiment [11]: succinate dehydrogenase complex iron sulfur subunit B (SDHB), SDHB (gene 6390)
The experiment is described as follows: LTEA_HepaRG_SDHB: Life Technologies and Expression Analysis (LTEA) Assay for succinate dehydrogenase complex iron sulfur subunit B (SDHB) using HepaRG (AID 2283528). The essentials: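 HepaRG cells (~100,000/well, plated 48 h) exposed in duplicate for 48 h in serum-free induction medium to 8-point half-log series from 100 uM in 0.5% DMSO; mRNA by qRT-PCR normalised to ACTB, GAPDH, POLR2A; bidirectional fit versus DMSO.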

Read-out in experiment [12]: Signal transducer and activator of transcription 3 (Homo sapiens) (UniProt P40763)
The experiment is described as follows: LTEA_HepaRG_STAT3: Life Technologies and Expression Analysis (LTEA) Assay for Signal transducer and activator of transcription (STAT3) using HepaRG (AID 2283529). Put shortly: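 Differentiated HepaRG cells, serum-free induction medium, dosed 48 h in duplicate, 8 half-log concentrations from 100 uM in 0.5% DMSO. STAT3 mRNA by qRT-PCR, normalised to ACTB, GAPDH, POLR2A; bidirectional fit versus DMSO.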

Read-out in experiment [13]: solute carrier (SLCO1B1), SLCO1B1 (gene 10599)
The experiment can be described thus: LTEA_HepaRG_SLCO1B1: Life Technologies and Expression Analysis (LTEA) Assay for solute carrier (SLCO1B1) using HepaRG (AID 2283530). The essentials:
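Differentiated human HepaRG cells, plated 48 h, switched to serum-free induction medium and exposed in duplicate for 48 h to 8 half-log concentrations (top 100 uM) in 0.5% DMSO. SLCO1B1 mRNA by TaqMan qRT-PCR, normalized to ACTB/GAPDH/POLR2A.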

Read-out in experiment [14]: sulfotransferase 2A1 (SULT2A1), SULT2A1 (gene 6822)
The experiment can be described thus: LTEA_HepaRG_SULT2A1: Life Technologies and Expression Analysis (LTEA) Assay for sulfotransferase 2A1 (SULT2A1) using HepaRG (AID 2283531). The essentials:
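Differentiated human HepaRG cells in serum-free induction medium were exposed for 48 h to eight half-log concentrations (top 100 uM, 0.5% DMSO). SULT2A1 mRNA was measured by qRT-PCR, normalized to ACTB, GAPDH and POLR2A, and fitted bidirectionally against DMSO.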

Read-out in experiment [15]: Transforming Growth Factor (TGFA), TGFA (gene 7039)
The experiment is described as follows: LTEA_HepaRG_TGFA: Life Technologies and Expression Analysis (LTEA) Assay for Transforming Growth Factor (TGFA) using HepaRG (AID 2283532). Put shortly:
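Differentiated HepaRG cells exposed 48 hours in serum-free induction medium, 0.5% DMSO vehicle, 8-point half-log series from 100 uM, in duplicate. TGFA mRNA by TaqMan qRT-PCR, normalised to ACTB, GAPDH, POLR2A; bidirectional fit versus DMSO.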

Read-out in experiment [16]: Transforming Growth Factor (TGFB1), TGFB1 (gene 7040)
The experiment is described as follows: LTEA_HepaRG_TGFB1: Life Technologies and Expression Analysis (LTEA) Assay for Transforming Growth Factor (TGFB1) Transporter using HepaRG (AID 2283533). Put shortly: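 Differentiated human HepaRG cells in serum-free induction medium were exposed in duplicate for 48 h to eight concentrations (top 100 uM, half-log steps, 0.5% DMSO). TGFB1 mRNA was quantified by qRT-PCR, normalized to ACTB, GAPDH, POLR2A, and fitted bidirectionally against DMSO.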

Read-out in a further experiment: TIMP1, TIMP1 (gene 7076)
The experiment can be described thus: LTEA_HepaRG_TIMP1: Life Technologies and Expression Analysis (LTEA) Assay for TIMP1 using HepaRG (AID 2283534).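 Also: TaqMan qRT-PCR signal normalized to ACTB GAPDH and POLR2A housekeeping genes.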 Put shortly:
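Differentiated human HepaRG cells in serum-free induction medium were exposed 48 h to chemicals (8 half-log concentrations, top 100 uM, 0.5% DMSO). TIMP1 mRNA was quantified by TaqMan qRT-PCR, normalized to ACTB/GAPDH/POLR2A; bidirectional fit versus DMSO.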

Read-out in experiment [17]: Lipoprotein lipase (LPL), LPL (gene 4023)
The experiment can be described thus: LTEA_HepaRG_LPL: Life Technologies and Expression Analysis (LTEA) Assay for Lipoprotein lipase (LPL) using HepaRG (AID 2283515). The essentials: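 Differentiated HepaRG cells, plated 48 h, then exposed 48 h in serum-free induction medium to 8 concentrations (top 100 uM, half-log steps) in 0.5% DMSO, duplicate. LPL mRNA measured by qRT-PCR, normalized to ACTB, GAPDH and POLR2A.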

Read-out in experiment [18]: Nuclear factor NF-kappa-B p105 subunit (Homo sapiens) (UniProt P19838)
The experiment can be described thus: LTEA_HepaRG_NFKB1: Life Technologies and Expression Analysis (LTEA) Assay for Nuclear Factor Kappa B Subunit 1 (NFKB1) using HepaRG (AID 2283521).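 Also: TaqMan qRT-PCR transcript normalised to ACTB GAPDH and POLR2A housekeeping genes.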 Put shortly:
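Differentiated human HepaRG cells in serum-free induction medium with 0.5% DMSO were exposed for 48 h to eight half-log concentrations, top 100 uM, in duplicate. NFKB1 mRNA measured by Fluidigm TaqMan qRT-PCR, normalised to ACTB, GAPDH and POLR2A; bidirectional fit versus DMSO.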

Three compounds from PubChem BioAssay (EPA / NIEHS) can be followed below.

Some compounds were tested as several samples or in several runs, with calls that do not always agree. The source made the active and inactive calls. The calls were made as follows: active = hit-call score of the fitted dose curve at least 0.9, where 1 is the maximum; inactive = score below 0.9.

Chain of Signal transducer and activator of transcription 3 (Homo sapiens) (P40763 whole entry, looked up): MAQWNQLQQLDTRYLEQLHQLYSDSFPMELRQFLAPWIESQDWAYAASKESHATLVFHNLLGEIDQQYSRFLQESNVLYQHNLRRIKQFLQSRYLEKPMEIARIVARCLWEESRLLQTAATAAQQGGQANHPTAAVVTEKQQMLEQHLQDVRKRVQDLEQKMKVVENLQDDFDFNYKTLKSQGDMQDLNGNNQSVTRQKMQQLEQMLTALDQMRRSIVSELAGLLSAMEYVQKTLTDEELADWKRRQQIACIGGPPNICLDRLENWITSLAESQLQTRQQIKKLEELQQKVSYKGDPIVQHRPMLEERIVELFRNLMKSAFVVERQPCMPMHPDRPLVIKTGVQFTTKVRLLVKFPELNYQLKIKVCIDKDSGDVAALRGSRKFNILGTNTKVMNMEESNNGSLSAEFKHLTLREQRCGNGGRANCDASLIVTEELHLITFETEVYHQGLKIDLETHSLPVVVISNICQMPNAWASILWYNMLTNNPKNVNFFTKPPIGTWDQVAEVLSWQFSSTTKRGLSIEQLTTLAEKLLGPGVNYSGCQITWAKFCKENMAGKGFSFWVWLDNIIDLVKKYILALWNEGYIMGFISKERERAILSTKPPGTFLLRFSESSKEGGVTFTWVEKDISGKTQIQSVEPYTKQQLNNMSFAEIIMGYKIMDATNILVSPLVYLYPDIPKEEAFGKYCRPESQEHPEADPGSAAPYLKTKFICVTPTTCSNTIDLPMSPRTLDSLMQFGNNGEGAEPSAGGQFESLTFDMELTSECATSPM
Chain of Nuclear factor erythroid 2-related factor 2 (Homo sapiens) (Q16236 whole entry, looked up): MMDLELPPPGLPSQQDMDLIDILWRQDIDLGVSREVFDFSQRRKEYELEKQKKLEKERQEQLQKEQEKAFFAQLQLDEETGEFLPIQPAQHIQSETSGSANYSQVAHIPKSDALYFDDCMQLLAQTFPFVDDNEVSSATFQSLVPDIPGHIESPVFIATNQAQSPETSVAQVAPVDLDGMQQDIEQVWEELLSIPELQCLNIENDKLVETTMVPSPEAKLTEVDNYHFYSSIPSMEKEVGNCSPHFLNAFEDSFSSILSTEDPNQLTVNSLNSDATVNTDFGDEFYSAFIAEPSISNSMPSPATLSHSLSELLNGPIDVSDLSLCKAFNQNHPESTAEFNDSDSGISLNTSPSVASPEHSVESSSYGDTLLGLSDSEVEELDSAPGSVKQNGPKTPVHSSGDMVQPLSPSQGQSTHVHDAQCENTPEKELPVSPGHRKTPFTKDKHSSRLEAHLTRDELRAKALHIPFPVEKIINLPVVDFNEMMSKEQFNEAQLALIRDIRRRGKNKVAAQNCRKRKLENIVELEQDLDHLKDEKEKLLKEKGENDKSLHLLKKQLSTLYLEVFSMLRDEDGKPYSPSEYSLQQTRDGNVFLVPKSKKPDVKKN
Chain of Nuclear factor NF-kappa-B p105 subunit (Homo sapiens) (P19838 whole entry, looked up): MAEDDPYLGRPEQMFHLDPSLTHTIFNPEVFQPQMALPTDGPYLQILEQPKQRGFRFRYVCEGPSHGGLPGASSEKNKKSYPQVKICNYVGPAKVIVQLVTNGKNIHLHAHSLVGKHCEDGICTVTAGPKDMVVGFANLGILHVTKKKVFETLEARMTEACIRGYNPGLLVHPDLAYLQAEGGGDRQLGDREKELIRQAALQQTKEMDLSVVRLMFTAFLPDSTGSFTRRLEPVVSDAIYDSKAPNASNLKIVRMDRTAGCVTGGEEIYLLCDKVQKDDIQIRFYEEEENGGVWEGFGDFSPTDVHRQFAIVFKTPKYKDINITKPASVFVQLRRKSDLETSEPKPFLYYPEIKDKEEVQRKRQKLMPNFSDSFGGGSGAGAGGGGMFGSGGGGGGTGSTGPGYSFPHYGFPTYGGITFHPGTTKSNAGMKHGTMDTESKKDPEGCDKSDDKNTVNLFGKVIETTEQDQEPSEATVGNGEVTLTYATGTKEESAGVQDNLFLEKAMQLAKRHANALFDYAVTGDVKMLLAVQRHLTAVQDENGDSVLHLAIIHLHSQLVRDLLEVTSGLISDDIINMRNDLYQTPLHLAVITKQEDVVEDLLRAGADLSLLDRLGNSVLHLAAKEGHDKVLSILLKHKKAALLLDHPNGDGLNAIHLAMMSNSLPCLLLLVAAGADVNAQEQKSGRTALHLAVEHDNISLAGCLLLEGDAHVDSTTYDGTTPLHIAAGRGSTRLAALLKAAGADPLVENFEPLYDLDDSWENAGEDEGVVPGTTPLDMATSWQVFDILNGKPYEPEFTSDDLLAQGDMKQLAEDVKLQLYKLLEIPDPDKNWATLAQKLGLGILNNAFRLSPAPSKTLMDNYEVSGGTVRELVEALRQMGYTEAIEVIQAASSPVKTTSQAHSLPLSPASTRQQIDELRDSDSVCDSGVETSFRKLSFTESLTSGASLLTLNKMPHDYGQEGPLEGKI

With `CCOP(=S)(OCC)SCn1c(=O)oc2cc(Cl)ccc21`, the outcome in experiment [1] is “inactive”; in experiment [2], “inactive”; in the experiment with MYC, MYC (gene 4609), “inactive”; in experiment [3] it was “inactive”; in experiment [4], “inactive”; in experiment [5], “inactive”. Further, the result in [6], in experiment [7], in experiment [8], in [9], in experiment [10] and in experiment [11] was inactive. Moreover, the outcome is “inactive” in [12]; “inactive” in [13]; “inactive” in [14]; “inactive” in experiment [15]; “inactive” in [16]; “inactive” in the experiment with TIMP1, TIMP1 (gene 7076).

`COC(=O)c1ccccc1C(=O)OC`: the outcome was “inactive” in [17]; “inactive” in experiment [1]; “inactive” in experiment [2]; “inactive” with MYC, MYC (gene 4609); “inactive” in experiment [3]; “inactive” in experiment [4]. Besides, the result in experiment [18], in experiment [5], in experiment [6], in [7], in [8] and in experiment [9] was inactive. Also, the outcome in experiment [10], in experiment [11], in [12], in experiment [13], in [14] and in experiment [15] was inactive. Also, the outcome in experiment [16] is “inactive”; in the experiment with TIMP1, TIMP1 (gene 7076), “inactive”.

Turning to `O=C(O)c1nc(Cl)ccc1Cl`, the outcome is “inactive” in experiment [17]; “inactive” in experiment [1]; “inactive” in experiment [2]; “inactive” with MYC, MYC (gene 4609); “inactive” in experiment [3]; “inactive” in [4]. In addition, the outcome in experiment [5], in experiment [6], in [7], in experiment [8], in experiment [9] and in experiment [10] was inactive. Also, the call in experiment [11], in [12], in experiment [13], in experiment [14], in experiment [15] and in experiment [16] was inactive. The call in the experiment with TIMP1, TIMP1 (gene 7076) was inactive. Besides, the AC50 in [8] is 50 µM (active).
